Laboratory results as given in PubChem BioAssay (EPA / NIEHS).
Inconclusive results are not listed. Active and inactive are the calls of the source. Rule for the calls, unless noted: active = hit-call score of the fitted dose curve at least 0.9, where 1 is the maximum; inactive = score below 0.9.

How the values were obtained:
[1] = read-out: E-selectin (Homo sapiens) (UniProt P16581); assay: BSK_3C_Eselectin: BioMAP Diversity Plus: 3C Assay for Eselectin Biomarker Activity (AID 2283015); settings: primary human endothelial cells (HUVEC); actives raise or lower the signal
In short: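 HUVEC, 3C stimulation; compound exposure 24 h; E-selectin by ELISA; gain- or loss-of-signal fitted bidirectionally vs DMSO baseline.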

[2] = read-out: Monocyte Chemoattractant Protein-1 (MCP1), CCL2 (gene 6347); assay: BSK_3C_MCP1: BioMAP Diversity Plus: 3C Assay for Monocyte Chemoattractant Protein-1 (MCP1) Biomarker Activity (AID 2283017); settings: primary human endothelial cells (HUVEC); actives raise or lower the signal
In short: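 HUVEC, 3C system; 24 h chemical exposure; MCP-1 by ELISA; bidirectional curve fit vs DMSO baseline.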

[3] = read-out: Human Leukocyte Antigen - DR isotype (HLADR), HLA-DRA (gene 3122); assay: BSK_3C_HLADR: BioMAP Diversity Plus: 3C Assay for Human Leukocyte Antigen - DR isotype (HLADR) Biomarker Activity (AID 2283019); settings: primary human endothelial cells (HUVEC); actives raise or lower the signal
In short: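 HUVEC, 3C stimulation, 24 h post-dose; HLA-DR by ELISA; bidirectional curve fit vs DMSO baseline; gain or loss of signal scored.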

[4] = read-out: Interleukin-8 (IL8), CXCL8 (gene 3576); assay: BSK_3C_IL8: BioMAP Diversity Plus: 3C Assay for Interleukin-8 (IL8) Biomarker Activity (AID 2283020); settings: primary human endothelial cells (HUVEC); actives raise or lower the signal
In short: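 Using DMSO-treated wells as the baseline, bidirectional curve fitting was applied to ELISA-measured IL-8 from human umbilical vein endothelial cultures sampled 24 h after compound addition.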

[5] = read-out: Monokine induced gamma interferon (MIG), CXCL9 (gene 4283); assay: BSK_3C_MIG: BioMAP Diversity Plus: 3C Assay for Monokine induced gamma interferon (MIG) Biomarker Activity (AID 2283021); settings: primary human endothelial cells (HUVEC); actives raise or lower the signal;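 for AC50: MIG protein level measured by immunoassay in the treated endothelial cultures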
In short: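 ELISA-measured MIG in dosed HUVEC 3C cultures at 24 h, analysed by bidirectional fitting with DMSO defining baseline activity.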

[6] = target: human Vitamin D Receptor (VDR), VDR (gene 7421) (UniProt P11473); assay: ATG_VDR_TRANS: Attagene TRANS-FACTORIAL HepG2 Assay for human Vitamin D Receptor (VDR) (AID 2283022; active = hit-call score of the fitted dose curve at least 0.9, where 1 is the maximum)
Chain of human Vitamin D Receptor (VDR), VDR (gene 7421) (P11473 whole entry, looked up, the tested form may be a part): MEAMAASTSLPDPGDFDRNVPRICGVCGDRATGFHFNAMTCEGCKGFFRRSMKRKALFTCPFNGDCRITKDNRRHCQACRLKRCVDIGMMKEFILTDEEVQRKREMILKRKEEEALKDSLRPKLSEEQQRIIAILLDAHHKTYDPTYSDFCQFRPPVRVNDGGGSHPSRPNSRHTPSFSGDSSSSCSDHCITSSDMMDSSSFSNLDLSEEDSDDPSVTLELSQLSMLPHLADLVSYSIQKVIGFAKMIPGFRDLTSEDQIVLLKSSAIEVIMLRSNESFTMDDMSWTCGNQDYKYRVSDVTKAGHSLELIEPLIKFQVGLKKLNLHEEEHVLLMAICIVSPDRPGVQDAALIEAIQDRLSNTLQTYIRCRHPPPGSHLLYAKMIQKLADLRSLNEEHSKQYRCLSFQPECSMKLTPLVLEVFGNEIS
In short: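 RT-PCR/capillary electrophoresis read-out of reporter mRNA induction in transiently transfected HepG2; 24 h dosing; chimeric NR-Gal4 (TRANS format); gain-of-signal fit against DMSO baseline.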

[7] = BSK_3C_SRB: Viability Assessment in the BioMAP Diversity Plus: 3C Assay (AID 2283023); settings: primary human endothelial cells (HUVEC);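 note: fitted both ways against DMSO so a hit may be signal rise or drop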
In short: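 HUVEC, 24 h post-dose; 10% TCA fix, 0.1% SRB stain, A560 nm. Bidirectional curve fit vs DMSO negative control.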

[8] = read-out: Matrix Metallopeptidase 1 (MMP1), MMP1 (gene 4312); assay: BSK_BE3C_MMP1: BioMAP Diversity Plus: BE3C Assay for Matrix Metallopeptidase 1 (MMP1) Biomarker Activity (AID 2283024); settings: primary human bronchial epithelial cells; actives raise or lower the signal
In short: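 In this multiplexed primary-cell system, human bronchial epithelium received chemicals for 24 h before an ELISA for MMP1. Values reflect bidirectional fits normalised to the DMSO baseline.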

[9] = BSK_3C_Vis: BioMAP Diversity Plus: 3C Assay for Morphology Visualization (AID 2283025); settings: primary human endothelial cells (HUVEC);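 note: fitted both ways so gain or loss versus DMSO counts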;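 for AC50: light microscopy image of cell morphology used as background control; cells imaged 24 h after dosing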
In short: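 Light-microscopy morphology readout, 24 h exposure, human primary umbilical vein endothelium; analysed relative to DMSO with bidirectional fitting.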

[10] = read-out: Pselectin, SELP (gene 6403); assay: BSK_4H_Pselectin: BioMAP Diversity Plus: 4H Assay for Pselectin Biomarker Activity (AID 2283026); settings: primary human endothelial cells (HUVEC); actives raise or lower the signal
In short: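 Bidirectional fits against DMSO gave the endpoint. Cells: primary human umbilical vein endothelium, chemical-treated for 24 h before ELISA detection of P-selectin.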

[11] = BSK_BE3C_SRB: Viability Assessment in the BioMAP Diversity Plus: BE3C Assay (AID 2283028); settings: primary human bronchial epithelial cells
In short: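 Primary human bronchial epithelium; chemical dosing, 24 h; 10% TCA fix, 0.1% SRB stain, A560; bidirectional fit vs DMSO baseline.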

[12] = read-out: Thrombomodulin, THBD (gene 7056); assay: BSK_3C_Thrombomodulin: BioMAP Diversity Plus: 3C Assay for Thrombomodulin Biomarker Activity (AID 2283029); settings: primary human endothelial cells (HUVEC); actives raise or lower the signal
In short: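 In a multiplexed primary-cell system, human umbilical vein endothelium received chemical and was assayed 24 h later for thrombomodulin by ELISA. Parallel cultures were SRB-stained (0.1% SRB after 10% TCA fixation, read at 560 nm) to flag cytotoxicity.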

[13] = read-out: Urokinase-type plasminogen activator receptor (uPAR), PLAUR (gene 5329); assay: BSK_4H_uPAR: BioMAP Diversity Plus: 4H Assay for Urokinase-type plasminogen activator receptor (uPAR) Biomarker Activity (AID 2283030); settings: primary human endothelial cells (HUVEC); actives raise or lower the signal
In short: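 HUVEC, 24 h post-dose; uPAR by ELISA; bidirectional fit vs DMSO baseline.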

[14] = read-out: Vascular endothelial growth factor receptor 2 (Homo sapiens) (UniProt P35968); assay: BSK_4H_VEGFRII: BioMAP Diversity Plus: 4H Assay for Vascular endothelial growth factor receptor 2 (VEGFR2) Biomarker Activity (AID 2283031); settings: primary human endothelial cells (HUVEC); actives raise or lower the signal;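 for AC50: cell-surface VEGFR2 protein level quantified by ELISA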
In short: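 HUVEC (human primary), 4H system; 24 h post-dose; VEGFRII by ELISA; bidirectional curve fit vs DMSO baseline; gain or loss of signal scored.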

[15] = read-out: Vascular cell adhesion molecule 1 (VCAM1), VCAM1 (gene 7412); assay: BSK_4H_VCAM1: BioMAP Diversity Plus: 4H Assay for Vascular cell adhesion molecule 1 (VCAM1) Biomarker Activity (AID 2283033); settings: primary human endothelial cells (HUVEC); actives raise or lower the signal
In short: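 In this human endothelial (HUVEC) system, biomarker ELISA was run 24 h after compound addition, and total protein in parallel wells was assessed by SRB at 560 nm; DMSO served as negative control.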

[16] = read-out: Interferon-gamma inducible Protein 10 (IP10), CXCL10 (gene 3627); assay: BSK_BE3C_IP10: BioMAP Diversity Plus: BE3C Assay for Interferon-gamma inducible Protein 10 (IP10) Biomarker Activity (AID 2283034); settings: primary human bronchial epithelial cells; actives raise or lower the signal
In short: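 BE3C cells (human bronchial epithelial, primary); 24 h exposure; ELISA for IP-10; DMSO-referenced bidirectional fit.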

[17] = BSK_4H_SRB: Viability Assessment in the BioMAP Diversity Plus: 4H Assay (AID 2283027); settings: primary human endothelial cells (HUVEC);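 note: cells exposed to compound for 24 h before staining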;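 for AC50: curves fitted both ways versus DMSO so AC50 may be loss or gain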
In short: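 Cytotoxicity read-out in primary human endothelial cells: after 24 h compound exposure, cells were TCA-fixed (10%), stained with 0.1% SRB and absorbance taken at 560 nm. Values fitted in both directions relative to DMSO.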

[18] = read-out: Human Leukocyte Antigen - DR isotype (HLADR), HLA-DRA (gene 3122); assay: BSK_BE3C_HLADR: BioMAP Diversity Plus: BE3C Assay for Human Leukocyte Antigen - DR isotype (HLADR) Biomarker Activity (AID 2283032); settings: primary human bronchial epithelial cells; actives raise or lower the signal
In short: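 BioMAP BE3C format: human bronchial epithelium, 24 h compound treatment, ELISA detection of HLA-DR, with bidirectional analysis relative to DMSO.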

Measured: AC50

Chain of E-selectin (Homo sapiens) (P16581 whole entry, looked up): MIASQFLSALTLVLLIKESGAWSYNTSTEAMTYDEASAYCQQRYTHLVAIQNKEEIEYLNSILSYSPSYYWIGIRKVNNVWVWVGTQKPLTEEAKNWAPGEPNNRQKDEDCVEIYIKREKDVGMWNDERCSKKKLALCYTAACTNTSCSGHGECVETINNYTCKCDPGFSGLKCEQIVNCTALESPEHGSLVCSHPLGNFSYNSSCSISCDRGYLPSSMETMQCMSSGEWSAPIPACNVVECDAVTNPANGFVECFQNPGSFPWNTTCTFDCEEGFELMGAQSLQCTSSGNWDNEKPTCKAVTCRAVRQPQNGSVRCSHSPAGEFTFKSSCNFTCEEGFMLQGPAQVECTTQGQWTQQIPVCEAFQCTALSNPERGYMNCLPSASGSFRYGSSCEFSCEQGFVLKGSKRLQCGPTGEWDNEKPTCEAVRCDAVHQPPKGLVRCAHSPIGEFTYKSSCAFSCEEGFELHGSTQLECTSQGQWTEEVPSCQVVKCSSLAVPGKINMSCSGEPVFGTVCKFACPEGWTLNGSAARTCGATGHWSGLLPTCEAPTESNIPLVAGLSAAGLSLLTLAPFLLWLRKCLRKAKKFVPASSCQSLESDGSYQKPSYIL

CCCCCCCCCCCCCCCO
inactive: [5] | [6] | [8] | [11] | [13] | [16]
active: [1] 26.9 µM | [2] 32.6 µM | [3] 31.4 µM | [4] 31.2 µM | [7] 36.8 µM | [9] 37.3 µM | [10] 31.3 µM | [12] 6.63 µM | [14] 36.8 µM | [15] 37.5 µM

COC(=O)c1ccccc1O
inactive: [1] | [2] | [3] | [4] | [5] | [7] | [8] | [9] | [10] | [17] | [11] | [12] | [13] | [14] | [18] | [15] | [16]

COc1ccc(/C=C/S(=O)(=O)NC(=O)c2ccc(C)cc2Cl)cc1
inactive: [1] | [2] | [3] | [4] | [5] | [6] | [7] | [8] | [10] | [17] | [11] | [12] | [13] | [14] | [18] | [15] | [16]

O=C(O)c1cccc(N(Cc2cccnc2)c2ccc(OC(F)F)c(OC(F)F)c2)c1
inactive: [1] | [2] | [4] | [5] | [6] | [7] | [8] | [17] | [11] | [12] | [13] | [14] | [18] | [15]
active: [3] 9.02 µM | [10] 2.44 µM | [16] 32.8 µM

COc1ccc2sc(C(=O)Nc3nnn[nH]3)c(OC(C)C)c2c1
active: [1] 19.9 µM | [2] 12.3 µM | [3] 7.28 µM | [4] 17.9 µM | [5] 16.1 µM | [7] 12.5 µM | [8] 14.2 µM | [9] 21.9 µM | [10] 4.45 µM | [17] 20 µM | [13] 12.7 µM | [14] 17.6 µM | [18] 19.9 µM | [16] 19.9 µM
inactive: [6] | [11] | [12] | [15]

Fc1ccccc1[C@@H](F)COC1CCC(Nc2ncnc3[nH]ncc23)CC1 (stereo not given in full)
inactive: [1] | [5] | [6] | [8] | [11] | [12] | [14] | [18] | [15] | [16]
active: [2] 30.2 µM | [3] 15.4 µM | [4] 20 µM | [7] 27.6 µM | [9] 39 µM | [10] 29.2 µM | [17] 30 µM | [13] 28.2 µM

COCCOc1cc2cc(C(=O)NC3CCN(C(C)C)CC3)n(CC(=O)Nc3ccc(Cl)cn3)c2cn1
inactive: [1] | [2] | [3] | [4] | [5] | [7] | [8] | [9] | [10] | [11] | [12] | [13] | [14] | [15] | [16]

Nc1nc2ncc(CNc3ccc(C(=O)N[C@@H](CCC(=O)O)C(=O)O)cc3)nc2c(=O)[nH]1
inactive: [1] | [2] | [3] | [4] | [5] | [6] | [7] | [8] | [9] | [10] | [11] | [12] | [13] | [14] | [18] | [15] | [16]
